PubChem BioAssay (EPA / NIEHS)
“And” between values parts separate entries of the source, which are not always exact repeats. Identical values can stand only once. Some structures have more than one record in an assay (separate samples or runs), and their calls can disagree. The source made the active and inactive calls. How the source made its calls: active means hit-call score of the fitted dose curve at least 0.9, where 1 is the maximum; inactive means score below 0.9.

Key:
[1] = BSK_3C_SRB: Viability Assessment in the BioMAP Diversity Plus: 3C Assay (AID 2283023); details: primary human endothelial cells (HUVEC);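 further: fitted both ways against DMSO so a hit may be signal rise or drop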
Method in brief: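 Primary human umbilical vein endothelial cells in the 3C system were read 24 h after compound dosing. Total protein was stained with 0.1% sulforhodamine B after 10% TCA fixation and read at 560 nm, with bidirectional fitting against DMSO as baseline.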

[2] = read-out: Matrix Metallopeptidase 1 (MMP1), MMP1 (gene 4312); test: BSK_BE3C_MMP1: BioMAP Diversity Plus: BE3C Assay for Matrix Metallopeptidase 1 (MMP1) Biomarker Activity (AID 2283024); details: primary human bronchial epithelial cells; actives raise or lower the signal
Method in brief: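 ELISA measurement of MMP-1 after 24 h compound exposure of primary human bronchial epithelial cells. Changes in either direction fitted relative to DMSO; parallel SRB staining checked overt cytotoxicity.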

[3] = BSK_3C_Vis: BioMAP Diversity Plus: 3C Assay for Morphology Visualization (AID 2283025); details: primary human endothelial cells (HUVEC);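 further: fitted both ways so gain or loss versus DMSO counts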;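 on AC50: light microscopy image of cell morphology used as background control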
Method in brief: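 Light-microscopy visualization of HUVEC cultures at 24 h post-treatment, with DMSO as baseline for bidirectional fitting.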

[4] = read-out: Pselectin, SELP (gene 6403); test: BSK_4H_Pselectin: BioMAP Diversity Plus: 4H Assay for Pselectin Biomarker Activity (AID 2283026); details: primary human endothelial cells (HUVEC); actives raise or lower the signal
Method in brief: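 ELISA of surface P-selectin on HUVEC, 24 h after dosing, with parallel SRB staining (0.1% after 10% TCA fixation, 560 nm) for overt cytotoxicity. Activity fitted in both directions relative to DMSO.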

[5] = BSK_4H_SRB: Viability Assessment in the BioMAP Diversity Plus: 4H Assay (AID 2283027); details: primary human endothelial cells (HUVEC);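 further: cells exposed to compound for 24 h before staining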;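 on AC50: curves fitted both ways versus DMSO so AC50 may be loss or gain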
Method in brief: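 Cytotoxicity read-out in primary human endothelial cells: after 24 h compound exposure, cells were TCA-fixed (10%), stained with 0.1% SRB and absorbance taken at 560 nm. Values fitted in both directions relative to DMSO.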

[6] = BSK_BE3C_SRB: Viability Assessment in the BioMAP Diversity Plus: BE3C Assay (AID 2283028); details: primary human bronchial epithelial cells;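 on AC50: fitted both ways so AC50 may mark signal gain or loss versus DMSO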
Method in brief: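 Human primary bronchial epithelial cells were exposed to test chemicals for 24 h. Total protein in parallel cultures was then measured by staining with 0.1% sulforhodamine B after 10% TCA fixation, with absorbance read at 560 nm. Activity was fitted bidirectionally against DMSO.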

[7] = read-out: Thrombomodulin, THBD (gene 7056); test: BSK_3C_Thrombomodulin: BioMAP Diversity Plus: 3C Assay for Thrombomodulin Biomarker Activity (AID 2283029); details: primary human endothelial cells (HUVEC); actives raise or lower the signal
Method in brief: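 ELISA measurement of thrombomodulin on HUVEC surface 24 h after chemical dosing; activity fitted in both directions relative to DMSO vehicle.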

[8] = read-out: Urokinase-type plasminogen activator receptor (uPAR), PLAUR (gene 5329); test: BSK_4H_uPAR: BioMAP Diversity Plus: 4H Assay for Urokinase-type plasminogen activator receptor (uPAR) Biomarker Activity (AID 2283030); details: primary human endothelial cells (HUVEC); actives raise or lower the signal
Method in brief: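 Primary human umbilical vein endothelial cells were exposed to chemical for 24 h before cell-surface uPAR was quantified by ELISA. Activity was fitted bidirectionally against the DMSO negative control baseline.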

[9] = read-out: Human Leukocyte Antigen - DR isotype (HLADR), HLA-DRA (gene 3122); test: BSK_BE3C_HLADR: BioMAP Diversity Plus: BE3C Assay for Human Leukocyte Antigen - DR isotype (HLADR) Biomarker Activity (AID 2283032); details: primary human bronchial epithelial cells; actives raise or lower the signal
Method in brief: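 Cell-surface HLA-DR ELISA readout at 24 h after dosing in the BE3C primary human lung bronchial epithelial system; gain or loss of signal against DMSO, with parallel sulforhodamine B staining of total protein for overt cytotoxicity.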

[10] = read-out: Vascular endothelial growth factor receptor 2 (Homo sapiens) (UniProt P35968); test: BSK_4H_VEGFRII: BioMAP Diversity Plus: 4H Assay for Vascular endothelial growth factor receptor 2 (VEGFR2) Biomarker Activity (AID 2283031); details: primary human endothelial cells (HUVEC); actives raise or lower the signal;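 on AC50: cell-surface VEGFR2 protein level quantified by ELISA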
Method in brief: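 Primary human umbilical vein endothelial cells in the BioMAP 4H system were dosed with test chemical, and 24 h later VEGFRII was measured by ELISA. Activity was fitted bidirectionally against DMSO as negative control and baseline.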

Measured: AC50

CCCCCCCCCCCCCCC
not listed: [10]
inactive: all other assays above

O=C(CCCN1CCC(O)(c2ccc(Cl)cc2)CC1)c1ccc(F)cc1
active: [1] 17.4 µM | [3] 9.8 µM | [5] 9.78 µM | [8] 10.9 µM
not listed: [10]
inactive: all other assays above

C=CC(C)(CCC=C(C)C)OC(C)=O (configuration not stated)
inactive: [2] | [6] | [7]
active: [1] 28.9 µM | [3] 37.4 µM | [4] 31 µM | [5] 34.2 µM | [8] 28.9 µM | [9] 30.2 µM

CC(C)(C)c1ccc(O)c(O)c1
active: [1] 5.42 µM | [3] 8.8 µM | [4] 20 µM | [5] 5.52 µM
not listed: [10]
inactive: all other assays above

Cc1ccc(C(=O)c2ccccc2)cc1
active: [1] 31.5 µM | [3] 38.9 µM | [4] 31.2 µM | [5] 36.5 µM
not listed: [10]
inactive: all other assays above

O=C1NS(=O)(=O)c2ccccc21
active: [4] 5.01 µM
inactive: [1] | [2] | [3] | [4] | [5] | [6] | [7] | [8] | [10] | [9]

CC1=NN(c2ccccc2)C(=O)C1
not listed: [10]
inactive: all other assays above

OCC(CO)(CBr)CBr
not listed: [10]
inactive: all other assays above

O=P(O)(O)CCC(F)(F)C(F)(F)C(F)(F)C(F)(F)C(F)(F)C(F)(F)F
inactive: [1] | [2] | [4] | [5] | [6] | [7] | [8] | [9]
active: [2] 40 µM | [7] 22.7 µM

CCCCCCCCCCCCCCCCCC[N+](C)(C)Cc1ccccc1
active: [1] 0.299 µM | [2] 10 µM | [3] 0.425 µM | [4] 0.975 µM | [5] 2.63 µM | [8] 0.59 µM | [9] 2.05 µM
inactive: [6] | [7] | [10]

CC(=O)Nc1ccc(O)cc1
inactive: all assays above

C[C@]12CC[C@@H]3c4ccc(O)cc4CC[C@H]3[C@@H]1C[C@@H](O)[C@@H]2O
not listed: [10]
inactive: all other assays above

Cc1[nH]nc2c1N=C(c1ccccc1Cl)c1cc([N+](=O)[O-])ccc1N2
active: [1] 0.75 µM | [3] 0.645 µM | [4] 0.639 µM | [5] 0.733 µM | [6] 20.3 µM | [8] 0.666 µM | [10] 2.43 µM | [9] 10.3 µM
inactive: [2] | [7]

O=P(O)(O)CCC(F)(F)C(F)(F)C(F)(F)C(F)(F)C(F)(F)C(F)(F)C(F)(F)C(F)(F)F
active: [1] 47 µM | [2] 11.5 µM | [5] 42.7 µM
inactive: [1] | [2] | [4] | [5] | [6] | [7] | [8] | [10] | [9]

CCCCC(CC)C(=O)O (configuration not stated)
inactive: all assays above

CCCCc1oc2ccccc2c1C(=O)c1cc(I)c(OCCN(CC)CC)c(I)c1
active: [1] 8.48 µM | [2] 25 µM | [3] 9.65 µM | [4] 9.72 µM | [5] 13.1 µM | [6] 25.4 µM | [8] 15.1 µM | [10] 21.2 µM | [9] 15.1 µM
inactive: [7]

COc1cccc(O)c1
active: [2] 0.193 µM
inactive: all other assays above

Oc1cc2ccccc2cc1O
not listed: [10]
inactive: all other assays above

O=C(O)CCC(F)(F)C(F)(F)C(F)(F)C(F)(F)C(F)(F)C(F)(F)F
inactive: [1] | [2] | [4] | [5] | [6] | [7] | [8] | [10] | [9]
active: [2] 7.99 µM

OCCN1CN(CCO)CN(CCO)C1
inactive: [2] | [6] | [7]
active: [1] 32.1 µM | [3] 14.9 µM | [4] 23.1 µM | [5] 31.5 µM | [8] 29 µM | [10] 33.9 µM | [9] 35.5 µM

CCC(C)c1ccccc1O (configuration not stated)
inactive: all assays above

O=S(=O)(O)C(F)(F)C(F)(F)C(F)(F)C(F)(F)C(F)(F)C(F)(F)C(F)(F)C(F)(F)C(F)(F)C(F)(F)F
active: [1] 18.5 µM and 14.5 µM | [2] 3.54 µM | [6] 12.9 µM and 10.8 µM | [9] 18.2 µM and 15.8 µM
inactive: [2] | [4] | [5] | [7] | [8]

COc1cc(OC)nc(NC(=O)NS(=O)(=O)Nc2ccccc2C(=O)N(C)C)n1
inactive: all assays above

CCCCC(CC)C(=O)OCCOCCOCCOCCOC(=O)C(CC)CCCC (configuration not stated)
inactive: all assays above

CN(CCO)S(=O)(=O)C(F)(F)C(F)(F)C(F)(F)C(F)(F)C(F)(F)C(F)(F)C(F)(F)C(F)(F)F
inactive: [1] | [2] | [4] | [5] | [6] | [7] | [8] | [9]
active: [2] 1.63 µM | [4] 0.243 µM

O=C(NO)c1ccccc1
inactive: all assays above

C=COC(=O)C(C)(C)CCCCCC
inactive: [6]
active: [1] 34.6 µM | [2] 3.97 µM | [3] 37.8 µM | [4] 32.4 µM | [5] 34.3 µM | [7] 20 µM | [8] 32.6 µM | [9] 24.8 µM
